This is an account of results in PubChem BioAssay.

Calls of active or inactive are those of the source.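 Rule for the calls, unless noted: active = fluorescence slope higher than the sample average by over 3 SD (cut at about -0.22 in these data, passing the limit was not always enough); inactive = the rest.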

Assay [1] is described as follows: inhibitors of TNFa-induced NFkB p65 translocation, primary screen, imaging, HUVEC, MLSMR starter and 10KST1 sets (AID 438;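 active = inhibition above 20% together with a positive visual image hit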;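 note: compound added about 3h40 before a 20 min TNFalpha stimulation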;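 for inhibition: signal is the nuclear over cytoplasmic p65 intensity ratio per well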). Conditions: HUVEC TNFa-induced p65 nuclear translocation; cell count: measured here: nuclei count (cytotoxicity indicator), at 2.08 µM; inhibition: at 2 µM, stronger effect = higher value, 0% TNFa-plus-vehicle, 100% no-TNFa wells.
Assay [2] can be described thus: inhibitors of mutant huntingtin aggregation, primary screen, imaging, exon1htt(103Q)mCFP cells, high-content imaging (AID 483;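 active = visual image review flags a hit and inhibition of aggregation exceeds 20%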;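 note: compound exposure lasted 3 days before fixation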;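 for nuclei count: percent of the per-plate median nuclei count of sample wells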). As to conditions: exon1htt(103Q)mCFP cell line, aggregate imaging, at 2 µM; inhibition of aggregation: stronger effect = higher value; nuclei count: measured here: cell count, toxicity.
Assay [3] in a line: inhibitors of E-selectin induction by TNFa, primary screen, imaging, HUVEC, immunofluorescence, MLSMR starter and 10KST1 sets (AID 487;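 active = visually confirmed hit in the image check and inhibition above 20%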;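 for inhibition: signal is fraction of cell area covered by stained E-selectin grains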;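 for nuclei count: 100% = median nuclei count of all wells on the same plate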). Conditions: HUVEC TNFalpha-induced E-selectin immunofluorescence imaging, at 2 µM; inhibition: stronger effect = higher value; nuclei count: measured here: cell number, toxicity.
Assay [4] has as its target Voltage-gated potassium channel subunit beta-2 (Rattus norvegicus) (UniProt P62483). The assay is described as follows: KvBeta enzyme negative modulators, primary screen, biochemical, NADPH fluorescence (AID 622).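 Note: slope of raw intensity against log time taken from 70 to 1610 s.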 As to conditions: recombinant KvBeta, 4-cyanobenzaldehyde reduction, at 10 µM, stronger effect = higher value.
The target is the same in assay [5]. The experiment in a line: KvBeta positive modulators, primary screen, biochemical, NADPH fluorescence (AID 623;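 active = NADPH fluorescence slope more negative than the mean of all samples by about 3 SD, 99.7% confidence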;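 note: fluorescence intensity change per second fitted from 20 to 320 s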). Conditions: Recombinant KvBeta, NADPH fluorescence decrease slope, 10 min; at 10 µM; stronger effect = lower value.
Assay [6] deals with Alpha-2C adrenergic receptor (Homo sapiens) (UniProt P18825). The assay is described as follows: modulators of alpha2C/GIRK thallium flux, primary screen, cell-based, HEK293 alpha2C/GIRK1/2 (AID 624;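 active = fluorescence slope after compound addition differing from the mean of all screened samples at 99.7% confidence, in either direction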;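 note: slope of fluorescence ratio to pre-addition baseline per second over 15 to 24 s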). As to conditions: thallium flux BTC fluorescence, at 10 µM, actives lie on both sides.
Alpha-2C adrenergic receptor (Homo sapiens), sequence (P18825 whole entry, looked up): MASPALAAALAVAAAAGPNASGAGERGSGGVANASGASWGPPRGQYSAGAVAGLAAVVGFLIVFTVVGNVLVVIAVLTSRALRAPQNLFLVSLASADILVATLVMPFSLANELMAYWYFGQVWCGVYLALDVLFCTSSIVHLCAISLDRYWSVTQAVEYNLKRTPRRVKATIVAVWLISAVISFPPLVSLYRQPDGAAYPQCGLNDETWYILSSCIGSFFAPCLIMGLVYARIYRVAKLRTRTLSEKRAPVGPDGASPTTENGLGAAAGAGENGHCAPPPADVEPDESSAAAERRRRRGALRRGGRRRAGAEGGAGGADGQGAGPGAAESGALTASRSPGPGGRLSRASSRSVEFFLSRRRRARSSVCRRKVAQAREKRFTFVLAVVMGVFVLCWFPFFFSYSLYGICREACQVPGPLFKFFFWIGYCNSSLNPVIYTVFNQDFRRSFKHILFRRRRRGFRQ
Assay [7] in a line: inhibitors of Sendai virus-induced IRF3 signaling, primary screen, TLR/RLR signaling modifier project, cell-based, Sendai virus stimulus, luciferase, 10K MLSCN set (AID 602276;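 active = inhibition at or above 50% at 10 µM; inactive = inhibition below 50%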;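 note: firefly luciferase from ISG56 promoter only with Renilla not read in this screen; 0% = Sendai virus plus DMSO and 100% = medium plus DMSO without virus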). Conditions: HEK293 RL24 IRF3 luciferase reporter, at 10 µM, stronger effect = higher value.
A short description of assay [8]: inhibitors of poly I:C-induced TLR3 signaling, primary screen, cell-based, poly I:C stimulus, luciferase, 10K MLSCN set (AID 602277;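 active = inhibition of the reporter signal at or above 50%; inactive = inhibition below 50%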). Conditions: HEK293-TLR3 RL24 IRF3 luciferase reporter, at 10 µM, stronger effect = higher value. Background: Reporter assays use an easily measured gene product as a stand-in for the process of interest.

Voltage-gated potassium channel subunit beta-2 (Rattus norvegicus), sequence (P62483 whole entry, looked up): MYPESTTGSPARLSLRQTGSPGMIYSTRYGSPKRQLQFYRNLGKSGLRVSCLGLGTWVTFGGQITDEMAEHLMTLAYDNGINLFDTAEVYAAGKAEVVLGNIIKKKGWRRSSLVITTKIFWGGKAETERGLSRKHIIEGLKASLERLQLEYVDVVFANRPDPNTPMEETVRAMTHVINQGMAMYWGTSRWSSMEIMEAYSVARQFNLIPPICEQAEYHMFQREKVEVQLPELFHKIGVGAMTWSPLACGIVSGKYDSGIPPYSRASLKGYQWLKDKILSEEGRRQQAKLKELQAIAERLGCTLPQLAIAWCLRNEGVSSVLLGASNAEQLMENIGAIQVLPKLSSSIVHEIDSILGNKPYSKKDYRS

On to `CCCOc1ccc(OCCSc2ncccn2)cc1`, for which the cell count in assay [1] stood at 811. In addition, the inhibition – broadly, the change of the read-out against control, counted positive when it falls – in assay [1] is -13% (inactive); in assay [3], -93.3% (inactive); in assay [7], -39.4% (inactive); in assay [8] it was -92% (inactive). Further, the inhibition of aggregation in assay [2] is 24.7% (inactive). Further, the nuclei count in assay [2] and in assay [3] was 108% each time. Besides, the fluorescence slope in assay [4] was -0.454 (inactive). In assay [5], the NADPH fluorescence slope is 2.1e-05 (inactive). For the same molecule, the slope in assay [6] was 0.0061 (inactive).

Turning to `Cc1cccc(NC(=O)Cn2c(=O)n(C)c3ccccc32)c1`, in assay [1], the cell count is 350. For the same molecule, the inhibition in assay [1] is -3.7% (inactive); in assay [3], -17.7% (inactive); in assay [7] it was 9.53% (inactive); in assay [8], 9.37% (inactive). Besides, the inhibition of aggregation in assay [2] is 2.6% (inactive). The nuclei count in assay [2] and in assay [3] was 107% each time. Besides, the fluorescence slope in assay [4] was -0.417 (inactive). Further, the NADPH fluorescence slope in assay [5] is 9.1e-06 (inactive). The slope in assay [6] is 0.011 (inactive).

`CC(C)CCNC(=O)NC(=O)COc1ccccc1C#N`: in assay [1], the cell count stood at 381. The inhibition is -23.5% (inactive) in assay [1], -71.3% (inactive) in assay [3], -47.7% (inactive) in assay [7] and -112% (inactive) in assay [8]. The inhibition of aggregation in assay [2] was 15.6% (inactive). For the same molecule, the nuclei count in assay [2] came out at 102%; in assay [3] it was 111%. The fluorescence slope in assay [4] is -0.586 (inactive). For the same molecule, the NADPH fluorescence slope in assay [5] was -8.5e-06 (inactive). The slope in assay [6] is 0.00627 (inactive).

Take `Clc1ss/c(=N\c2ccccn2)c1Cl`: the cell count in assay [1] was found to be 623. Besides, the inhibition in assay [1] is -6.5% (inactive); in assay [3], -39.9% (inactive); in assay [7], -8.89% (inactive); in assay [8], -24% (inactive). In addition, the inhibition of aggregation in assay [2] was -1.1% (inactive). Further, the nuclei count in assay [2] came to 112%; in assay [3], 124%. Also, in assay [4], the fluorescence slope is -0.483 (inactive). The NADPH fluorescence slope in assay [5] was -0.000216 (inactive). In addition, the slope in assay [6] is 0.0043 (inactive).

Regarding `Cc1c(C(=O)O)c(-c2ccccc2)nn1-c1ccccc1`, the cell count in assay [1] was found to be 119. The inhibition in assay [1] is 12.1% (inactive); in assay [3], -11.7% (inactive); in assay [7] it was 15% (inactive); in assay [8], -3.71% (inactive). For the same molecule, the inhibition of aggregation in assay [2] was 3.2% (inactive). Besides, the nuclei count in assay [2] was 85.6%; in assay [3], 127%. Also, the fluorescence slope in assay [4] was -0.39 (inactive). For the same molecule, in assay [5], the NADPH fluorescence slope was -0.000126 (inactive). Moreover, the slope in assay [6] was 0.00692 (inactive).

Regarding `CCN(CC)CCCn1c(=S)[nH]c2cc(Cl)ccc2c1=O`, the cell count in assay [1] was determined as 353. In addition, the inhibition in assay [1] is -0.2% (inactive); in assay [3], 6.9% (inactive); in assay [7], 12.1% (inactive); in assay [8], 21.3% (inactive). Besides, in assay [2], the inhibition of aggregation was 7.4% (inactive). In addition, the results for the nuclei count in assay [2] and in assay [3] were 100% and 97.4%, respectively. Besides, in assay [4], the fluorescence slope is -0.514 (inactive). Further, the NADPH fluorescence slope in assay [5] is -0.000206 (active). For the same molecule, in assay [6], the slope was 0.00373 (inactive).

For `CCOc1ccc(NC(=O)c2ccccc2O)cc1`, the cell count in assay [1] was 558. Besides, the inhibition in assay [1] was -1.7% (inactive); in assay [3], -114% (inactive); in assay [7] it was -59.1% (inactive); in assay [8], -110% (inactive). Moreover, the inhibition of aggregation in assay [2] is 9.7% (inactive). Moreover, the nuclei count was 71.8% in assay [2] and 96.2% in assay [3]. The fluorescence slope in assay [4] is -0.622 (inactive). Further, in assay [5], the NADPH fluorescence slope is -2e-05 (inactive). For the same molecule, the slope in assay [6] is 0.00439 (inactive).

In the case of `CCOC(=O)C1CCN(Cc2c(O)ccc3ccccc23)CC1`, the cell count in assay [1] was determined as 596. Moreover, the inhibition in assay [1] was -3% (inactive); in assay [3] it was -41.8% (inactive); in assay [7], 25.4% (inactive); in assay [8] it was 33.8% (inactive). Besides, the inhibition of aggregation in assay [2] is 3.7% (inactive). Further, the nuclei count in assay [2] amounted to 109%; in assay [3], 124%. Further, the fluorescence slope in assay [4] is -0.5 (inactive). Besides, the NADPH fluorescence slope in assay [5] is -7.8e-05 (inactive). In addition, in assay [6], the slope is 0.00484 (inactive).

Consider `Cn1cc(-c2nc3ccccc3[nH]2)c2ccccc21`, for which the cell count in assay [1] was 250. The inhibition in assay [1] is 2.1% (inactive); in assay [3], 55.1% (inactive); in assay [7], -9.53% (inactive); in assay [8] it was -51.2% (inactive). Moreover, the inhibition of aggregation in assay [2] is 33.7% (inactive). For the same molecule, the nuclei count was determined as 82.6% in assay [2] and 83.3% in assay [3]. Further, the fluorescence slope in assay [4] is -0.416 (inactive). Moreover, the NADPH fluorescence slope in assay [5] is -6e-05 (inactive). Also, the slope in assay [6] is 0.00369 (inactive).

Turning to `Cc1ccc(CN2C(=O)CCC2C(=O)NCCCN2CCC(C)CC2)cc1` (stereo not given), the cell count in assay [1] stood at 379. For the same molecule, the inhibition in assay [1] was -7.4% (inactive); in assay [3] it was 6.2% (inactive); in assay [7], 14.7% (inactive); in assay [8] it was 9.9% (inactive). Besides, in assay [2], the inhibition of aggregation is 19.6% (inactive). Besides, the nuclei count was found to be 85.5% in assay [2] and 77.7% in assay [3]. For the same molecule, in assay [4], the fluorescence slope is -0.584 (inactive). The NADPH fluorescence slope in assay [5] is -3.4e-05 (inactive). Moreover, the slope in assay [6] is 0.00384 (inactive).

As for `COc1ccc(CC(NC(C)=O)C(=O)N2CCN(C(=O)N(C(C)C)C(C)C)CC2)cc1` (stereo not given), the cell count in assay [1] turned out to be 309. The inhibition in assay [1] is -4% (inactive); in assay [3] it was -29.4% (inactive); in assay [7] it was 4.31% (inactive); in assay [8] it was 3.57% (inactive). Besides, in assay [2], the inhibition of aggregation is -9.5% (inactive). The nuclei count amounted to 91.9% in assay [2] and 100% in assay [3]. In assay [4], the fluorescence slope is -0.397 (inactive). Further, the NADPH fluorescence slope in assay [5] is -6.6e-05 (inactive). The slope in assay [6] is 0.00701 (inactive).

For `CN1CCN(C(=O)NC2CCCN2S(=O)(=O)c2ccc(Cl)cc2)CC1` (stereo not given), the cell count in assay [1] stood at 528. Further, the inhibition in assay [1] was -20.6% (inactive); in assay [3], 31.3% (inactive); in assay [7] it was 0.971% (inactive); in assay [8], 21.8% (inactive). For the same molecule, in assay [2], the inhibition of aggregation is 11.5% (inactive). Further, the results for the nuclei count in assay [2] and in assay [3] were 106% and 105%, respectively. For the same molecule, in assay [4], the fluorescence slope is -0.493 (inactive). In addition, the NADPH fluorescence slope in assay [5] is -5.8e-05 (inactive). In addition, in assay [6], the slope is 0.00636 (inactive).

As to `c1ccc2oc(SCc3cn4ccccc4n3)nc2c1`, the cell count in assay [1] is 612. The inhibition in assay [1] was 12.6% (inactive); in assay [3] it was -30.4% (inactive); in assay [7] it was -46.4% (inactive); in assay [8], -151% (inactive). The inhibition of aggregation in assay [2] was 16.1% (inactive). Also, the figures for the nuclei count in assay [2] and in assay [3] were 99.8% and 132%, respectively. In addition, in assay [4], the fluorescence slope is -0.506 (inactive). In addition, the NADPH fluorescence slope in assay [5] was -4.1e-05 (inactive). Besides, the slope in assay [6] was 0.00508 (inactive).

`CC(C)(C)NC(=O)C(c1ccco1)N(C(=O)Cn1nnc(-c2ccc(F)cc2)n1)c1ccccc1F` (stereo not given): the cell count in assay [1] came out at 562. Further, the inhibition in assay [1] was 1.2% (inactive); in assay [3], -96.2% (inactive); in assay [7], 10.9% (inactive); in assay [8] it was 39.7% (inactive). In addition, in assay [2], the inhibition of aggregation is 14.8% (inactive). Moreover, the values for the nuclei count in assay [2] and in assay [3] were 96.5% and 127%, respectively. Also, in assay [4], the fluorescence slope was -0.56 (inactive). In addition, in assay [5], the NADPH fluorescence slope was -6.1e-05 (inactive). In addition, the slope in assay [6] was 0.00563 (inactive).

In the case of `CCOc1ccc(C(=O)CN2CCN(S(=O)(=O)c3ccc(OC)cc3)CC2)cc1`, the cell count in assay [1] worked out at 599. Besides, the inhibition is -2.9% (inactive) in assay [1], -29.2% (inactive) in assay [3], -2.61% (inactive) in assay [7] and 21.2% (inactive) in assay [8]. Besides, the inhibition of aggregation in assay [2] is -3.6% (inactive). Also, the nuclei count in assay [2] worked out at 106%; in assay [3], 92.2%. Further, the fluorescence slope in assay [4] is -0.391 (inactive). Also, the NADPH fluorescence slope in assay [5] was -4.7e-05 (inactive). Besides, the slope in assay [6] was 0.00338 (inactive).
